TEAD-YAP block: TEAD-YAP interaction inhibition, primary screen, TEAD-YAP interaction inhibitor project, luminescence, HEK-TIYL cells; TEAD-Gal4/YAP UAS-luciferase luminescence; inhibition, % at 9.12 µM; hit rate 1.4% among 640,000; in the data active = inhibition above about 32%;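 also: 0% = median of test compound wells and 100% = reference inhibitor wells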
FBW7 activator: FBW7 E3 ligase activators, primary screen, biochemical, AlphaScreen, human. F-box/WD repeat-containing protein 7 (Homo sapiens), Q969H0. AlphaScreen FBW7–phospho-cyclin E peptide binding, activator screen. normalized activity (activation), % at 26.1 µM. hit rate 0.13% among 650,000; in the data active = normalized activity above about 1.9%;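 also: purified mutant Fbw7 with reduced substrate affinity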
MITF primary: MITF inhibitors, primary screen, biochemical, AlphaScreen, human. Microphthalmia-associated transcription factor (Homo sapiens), O75030. hit rate 0.91% among 650,000. AlphaScreen MITF homodimerization, bead proximity signal. inhibition, % at 2.6 µM; in the data active = inhibition above about 50%;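 also: 0% = vehicle wells with protein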
GPR151 ag: activators of human GPR151, primary screen, cell-based, PathHunter beta-arrestin, luminescence; hit rate 1% among 650,000; activation, % at 11.2 µM; G-protein coupled receptor 151 (Homo sapiens), Q8TDV0; AID 1508602, 2020; PathHunter beta-arrestin GPR151 cells; in the data active = activation above about 4.9%;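 also: 0% = median of compound wells and 100% = cells with positive control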
GPR151 conf act: GPR151 activators, triplicate retest, confirmation, cell-based, PathHunter beta-arrestin, luminescence; shares compounds with GPR151 ag; activation, % at 11.2 µM; AID 1508609, 2020; 6,700 tested, under 10 active; GPR151 PathHunter beta-arrestin cells, 90 min; % of EA-reagent control over plate median;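 active = mean percent activation across replicates above the confirmation screen cutoff of 4.91%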
GPR119 ag: GPR119 activators in beta-arrestin cells, counter-screen for GPR151 activator project, cell-based, PathHunter beta-arrestin, luminescence, triplicate; 90 min; 0 = compound-well median, 100 = enzyme-acceptor control; activation, % at 11.2 µM; shares compounds with GPR151 ag; hit rate 0.3% among 6,700;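 active = mean percent activation in the counterscreen above 29.09%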;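 also: counterscreen on off-target GPR119 to flag nonselective hits from the GPR151 activator screen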
Target sequence (Q8TDV5 whole entry, looked up): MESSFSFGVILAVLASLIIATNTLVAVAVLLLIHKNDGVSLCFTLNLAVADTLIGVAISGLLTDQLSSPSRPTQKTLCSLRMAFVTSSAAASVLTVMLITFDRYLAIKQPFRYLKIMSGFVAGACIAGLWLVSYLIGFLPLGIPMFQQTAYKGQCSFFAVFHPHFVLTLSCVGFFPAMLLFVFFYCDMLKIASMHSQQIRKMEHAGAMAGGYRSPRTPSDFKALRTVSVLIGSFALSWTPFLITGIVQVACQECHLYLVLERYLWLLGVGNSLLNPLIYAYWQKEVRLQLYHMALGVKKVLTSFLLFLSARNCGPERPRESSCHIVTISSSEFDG
* marks the source's active call; other numbers are inactive results; . = not tested or not shown. Sampled rows, rich in hits. Any-hit rate of the full collection: about 3.4%.

SMILES	TEAD-YAP block	FBW7 activator	MITF primary	GPR151 ag	GPR151 conf act	GPR119 ag
CC(C)CC(NC(=O)C(C)NC(=O)CNC(=O)C(NC=O)C(C)C)C(=O)NC(C)C(=O)NC(C(=O)NC(C(=O)NC(C(=O)NC(Cc1c[nH]c2ccccc12)C(=O)NC(CC(C)C)C(=O)NC(Cc1c[nH]c2ccccc12)C(=O)NC(CC(C)C)C(=O)NC(Cc1c[nH]c2ccccc12)C(=O)NC(CC(C)C)C(=O)NC(Cc1c[nH]c2ccccc12)C(=O)NCCO)C(C)C)C(C)C)C(C)C (centres undefined)	84*	0	-5	24*	14*	113*
CCCCN(CC)C(=O)CSc1nc2n[nH]c(C)c2c(=N)n1-c1cccc(OC)c1	24	1	25	-1	.	.
CCC(=O)Nc1nnc(SCC(=O)Nc2ccc(Cl)c(Cl)c2)s1	3	0	3	8.9*	0	6
Cc1ccc(C(=O)/C=C/Nc2cccc(Cl)c2C)o1	-13	0	10	0	.	.
O=c1oc2c(CN3CCOCC3)c(O)ccc2cc1-c1ccc(F)cc1	-4	1	7	14*	0	-3
Cc1ccc(O)c(NC(=O)c2cnn3cc(Br)cnc23)c1	2	1	1	7.5*	1	4
CNC(=O)c1cc2c(=O)n3cccc(C)c3nc2n(C)c1=N	13	1	18	-2	.	.
OC(COc1ccccc1)CN1CCN(CC(O)COc2ccccc2)CC1 (centres undefined)	10	0	-10	0	.	.
COC(=O)C[n+]1csc2ccccc21	6	-1	14	7.8*	0	5
C=CCNC(=S)N/N=C(\C)c1ccc2ccccc2c1	4	0	10	0	.	.
O=C(CCCc1ccccc1)Nc1cccc(-c2ccc3nncn3n2)c1	-6	0	3	1	.	.
O=C(CCC(=O)Nc1ccc(Br)cc1)N/N=C/c1ccc(F)cc1	10	0	11	6.4*	0	-3
Cc1noc(/C=C/C=C/c2ccccc2)c1[N+](=O)[O-]	-1	0	34	0	.	.
COc1ccc(S(=O)(=O)Nc2cccc(-n3c(C)nc4ccccc4c3=O)c2)cc1F	-4	0	12	0	.	.
O=C(NCCc1ccccc1)[C@H]1C=CCN1S(=O)(=O)c1ccccc1F	4	0	-25	2	.	.
OC(COc1cccc2ccccc12)CN1CCNCC1 (centres undefined)	14	1	4	12*	1	8
COc1ccc(C(=O)NC2C3CC4CC(C3)CC2C4)cc1Cl (centres undefined)	2	0	10	0	.	.
CN(NS(=O)(=O)c1ccc2ccccc2c1)c1ccccc1	0	0	5	7.6*	0	1
COc1cc(C(=O)N(Cc2nc(-c3ccc(C)cc3)no2)C(C)C)cc(OC)c1OC	6	0	9	8.3*	-2	-18
Nc1nnc(SCC(=O)OCc2nc3ccccc3s2)s1	6	0	-2	-3	.	.
c1coc(-c2ncc3ccccn23)c1	-15	-1	18	0	.	.
O=C(/C=C/Nc1ccccc1O)c1ccco1	-49	0	5	0	.	.
O=C1N=C(N2CCCC2)S/C1=C\c1cn[nH]c1-c1ccccc1	4	0	0	7.6*	0	5
Cc1sc2nc(C3CC3)n(C3CCN(C(=O)c4ccccn4)CC3)c(=O)c2c1C	-31	0	-13	6.5*	1	3
O=C(NC(=S)NNc1ccccc1)c1cc2ccccc2oc1=O	8	0	17	5.5*	1	13
CC(NC(=O)CSc1nnc(-c2ccccc2)o1)c1ccccc1 (centres undefined)	-2	0	-4	0	.	.
Clc1nc(NCc2nc3ccccc3[nH]2)c2ncn(-c3ccccc3)c2n1	3	0	-8	2	.	.
COc1ccc(CCNc2ncnc3nc(NCCN4CCOCC4)[nH]c23)cc1	11	0	7	5.6*	1	-1
Cc1nn(C)c(C)c1-c1nc(C(=O)NC2CCN(Cc3ccccc3)CC2)cs1	-16	0	8	8.7*	0	-7
COc1ccc(C(=O)N2CCN(S(=O)(=O)c3cc4c5c(c3)CCC(=O)N5CCC4)CC2)cc1	7	0	2	5.7*	0	0
